Hits are enriched below; roughly 21% of the tested compounds scored in any of these assays.
CYP2C19 inhib: human CYP2C19 inhibition. CYP2C19 Supersomes, luciferin-H EGE luminescence, 30 min. inhibition, % at 5 µM. P33261. hit rate 21% among 96,000;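 active = CYP2C19 inhibition above a set limit at 5 µM in the primary screen, cut at about 50% in these data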;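 also: plate controls were negative control wells for no effect and 2.5 mM tranylcypromine positive control for full effect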
MRP-1 activ: activates MRP-1. hit rate 0.61% among 140,000. AID 799. H69AR cells + doxorubicin, viability rescue, CellTiter-Glo. viability increase, % at 10 µM;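 active = viability gain under doxorubicin at or above a set limit, the compound median plus 3 SD, cut at about 4.7% in these data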;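 also: MRP-1 overexpressing cells given doxorubicin 25 µM after compound pretreatment; 18-22 h compound pretreatment then 72 h with doxorubicin before readout; 0% = doxorubicin-only wells and 100% = vehicle-treated cells without doxorubicin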
CYP2C9 inhib: human CYP2C9 inhibition. CYP2C9 Supersomes, luciferin-H conversion, luminescence. inhibition, % at 5 µM. hit rate 20% among 96,000. AID 777;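 active = blocking of liver enzyme CYP2C9 beyond about 50% at 5 µM, limit read from the data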
Target sequence (P11712 whole entry, looked up): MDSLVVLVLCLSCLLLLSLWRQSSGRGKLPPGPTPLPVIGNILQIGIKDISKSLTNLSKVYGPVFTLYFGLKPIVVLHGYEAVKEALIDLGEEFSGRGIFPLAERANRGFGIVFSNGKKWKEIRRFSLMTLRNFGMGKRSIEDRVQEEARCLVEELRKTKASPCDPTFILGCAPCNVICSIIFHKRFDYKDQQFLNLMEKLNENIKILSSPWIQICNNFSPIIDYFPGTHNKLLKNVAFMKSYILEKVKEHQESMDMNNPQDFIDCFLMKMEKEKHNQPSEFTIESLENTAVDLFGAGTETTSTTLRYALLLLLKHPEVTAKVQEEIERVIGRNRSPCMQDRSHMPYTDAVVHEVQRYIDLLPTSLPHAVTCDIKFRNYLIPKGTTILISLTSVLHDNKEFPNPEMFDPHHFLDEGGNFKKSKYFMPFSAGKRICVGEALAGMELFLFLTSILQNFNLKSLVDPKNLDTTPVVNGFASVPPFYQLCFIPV
CYP2C19 activ: increases human CYP2C19 enzyme activity; P33261; recombinant CYP2C19, luciferin-H EGE luminescence; stronger effect = higher value; 0 = fully inhibited enzyme, 1 = untreated enzyme; activation factor at 5 µM; 96,000 tested, under 10 active; AID 1025;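 active = activation factor of at least 2 at 5 µM in the primary screen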;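 also: 0 = wells with 2.5 mM tranylcypromine and 1 = vehicle-only wells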
CYP2C9 activ: increases human cytochrome P450 2C9 activity; P11712; recombinant CYP2C9, luciferin-H conversion, luminescence; stronger effect = higher value; factor 1 = untreated enzyme, 0 = blocked; activation factor at 5 µM; hit rate 1.4% among 96,000; AID 1024;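 active = activation factor of 2 or more for CYP2C9 at a 5 µM dose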;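 also: 0 = sulfaphenazole-blocked wells and 1 = vehicle-only wells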
MRP resist rev: MRP-mediated drug resistance reversal; H69AR cells + 2 uM doxorubicin, CellTiter-Glo, 72 h; differential viability (reversal), % at 10 µM; hit rate 0.04% among 85,000;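 active = viability drop by adding the cancer drug above about 55%, with treated viability meeting a 40% cutoff, limit read from the data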;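 also: viability without doxorubicin minus viability with 2 µM doxorubicin for each compound; larger differential means the compound sensitizes cells more to doxorubicin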
Active calls of the source: *; / = no result shown.

SMILES	CYP2C19 inhib	MRP-1 activ	CYP2C9 inhib	CYP2C19 activ	CYP2C9 activ	MRP resist rev
O=C(N/C(=C\c1ccccc1)C(=O)N1CCN(CCO)CC1)c1ccccc1	/	-1.3	/	/	/	/
C#CCOC(=O)c1ccc(-n2cncn2)nc1	81.8*	0.2	33.0	0.2	0.7	7.7
O=C(Nc1ccccc1Cl)c1ccccc1Cl	18.7	-1.9	-35.6	0.8	1.4	21.1
O=C(Nc1ccccc1)N(Cc1ccccc1)C1=NCCS1	12.0	-2.9	55.6*	0.9	0.4	12.8
CC(=O)Nc1nc(COc2ccccc2)cs1	89.0*	0.0	59.1*	0.1	0.4	7.0
CCOC(=O)c1cccc(NC(=O)CCn2cccc2)c1	22.0	-0.2	43.4	0.8	0.6	-5.2
O=C(Nc1c(C(=O)O)oc2ccc(Br)cc12)c1ccccc1	-0.7	-3.7	33.6	1	0.7	4.7
Cc1ccc(C(=O)C(C)OC(=O)c2n[nH]c(=O)c3ccccc23)cc1 (configuration not stated)	67.5*	-1.7	84.4*	0.3	0.2	/
COc1ccc(NC(=O)C2CC(=O)N(C)C(=Nc3ccc4c(c3)OCO4)S2)cc1 (configuration not stated)	/	-3.5	/	/	/	-38.8
O=C(Cc1c(Cl)cccc1Cl)OCC(=O)N1CCc2ccccc2C1	/	4.0	/	/	/	/
COc1ccc(S(=O)(=O)N(CC(=O)NCC2CCCO2)c2ccc(F)cc2)cc1OC (configuration not stated)	53.2*	-1.2	27.5	0.5	0.7	20.0
C=CCn1c(C(CC(C)C)CC(C)O)n[nH]c1=S (configuration not stated)	/	1.7	/	/	/	/
O=C1CSC(c2cn(-c3ccccc3)nc2-c2cc3ccccc3oc2=O)N1Cc1ccco1 (configuration not stated)	55.0*	-5.3	76.4*	0.4	0.2	-23.3
CC(C)c1ccc(-c2cc(C(=O)NN3CCN(C)CC3)c3ccccc3n2)cc1	/	-3.9	/	/	/	/
C=C(C)CNC(=S)NNC(=O)CCn1c2ccc(Cl)cc2c2cc(Cl)ccc21	/	-5.5	/	/	/	/
CCc1ccc(C2CC(c3ccc(F)cc3)Nc3nc(N)nn32)cc1 (configuration not stated)	50.6*	-1.3	3.0	0.5	1	10.8
CCOc1ccc(C(=O)Nc2ccc3c(c2)OCCO3)cc1OC	69.2*	-1.0	7.1	0.3	0.9	8.2
O=C(Nc1ccc(-n2cnnn2)cc1)C1CCC1	51.0*	-0.3	39.3	0.5	0.6	15.4
Cc1cc(C(=O)NC(C)c2ccc3c(c2)OCO3)cs1 (configuration not stated)	90.4*	-2.5	59.8*	0.1	0.4	30.9
Cc1cc(C)c2cc(CN(CCO)C(c3nnnn3Cc3ccc(F)cc3)C(C)C)c(=O)[nH]c2c1 (configuration not stated)	75.7*	-2.7	92.6*	0.2	0.1	-24.4
O=C(NCc1cccnc1)c1cc(S(=O)(=O)N2CCCCC2)ccc1Cl	80.1*	-0.8	93.8*	0.2	0.1	5.8
Cc1cccc(C)c1N1CCN(c2ccc3nnc(C(F)(F)F)n3n2)CC1	63.5*	-2.1	88.7*	0.4	0.1	8.6
Cc1cccc(Oc2sc(C(=O)c3ccccc3)c(N)c2C#N)c1	60.9*	-6.1	46.6	0.4	0.5	/
O=C(Nc1ccc(O)cc1)C1CCCO1 (configuration not stated)	5.0	27.8*	-6.6	0.9	1.1	7.1
CCOC(=O)C1CCN(C(=O)C2CCN(S(=O)(=O)c3cc(Cl)ccc3Cl)CC2)CC1	14.7	-2.9	-135.0	0.9	2.4*	-10.5
SMILES	CYP2C19 inhib	MRP-1 activ	CYP2C9 inhib	CYP2C19 activ	CYP2C9 activ	MRP resist rev
c1coc(-c2nnc3sc(Cc4cccs4)nn23)c1	68.6*	-0.8	54.7*	0.3	0.5	12.4
Cc1onc(-c2c(F)cccc2Cl)c1C(=O)NCc1ccccn1	55.7*	-1.0	32.0	0.4	0.7	4.0
Cc1ccc(SCc2cc(=O)[nH]c(Nc3nc(C)c4ccccc4n3)n2)cc1	/	-3.1	/	/	/	/
Clc1ccc(-c2cn3nc4c(nc3n2)CCCC4)cc1	17.2	-1.8	6.6	0.8	0.9	14.6
COC(=O)C1C(=O)C2=C(CC1C)NC(C)=C(C(=O)OC1CCCCC1)C2c1ccc(N(C)C)cc1 (configuration not stated)	/	-2.7	/	/	/	3.3
CCOC(=O)c1cc2sccc2n1CC(=O)Nc1ccc(OC)cc1	33.9	-1.9	12.0	0.7	0.9	7.4
O=C(CN(C(=O)c1ccco1)c1cccc(F)c1)NCc1ccc(F)cc1	78.4*	-1.3	34.8	0.2	0.7	9.1
O=c1c2ccccc2nc(SCc2cc([N+](=O)[O-])cc3c2OCOC3)n1-c1ccccc1	/	-0.6	/	/	/	/
Cc1ccc(NC(=O)Cn2nc(C(F)(F)F)c3c2CCC3)cc1	50.3*	3.9	6.5	0.5	0.9	11.4
COc1ccccc1NC(=S)N1CCN(Cc2ccccc2)CC1	/	-0.7	/	/	/	/
CCN(CC)S(=O)(=O)c1ccc(OC)c(NC(=O)CSc2cc(C)ccc2C)c1	/	-1.6	/	/	/	/
CC(C)OC(=O)CC12CN(C)CC(CC(=O)OC(C)C)(CN(C)C1)C2=O	-16.1	-1.8	-10.2	1.2	1.1	7.8
COc1ccc(CCNC(=O)CSc2nnc(-c3cccc(C)c3)o2)cc1OC	56.0*	-0.7	35.5	0.4	0.6	10.1
COc1ccc2nc3c(cc2c1)c(NC(=O)C1CCCO1)nn3CC(C)C (configuration not stated)	48.5	-0.5	66.4*	0.5	0.3	-12.9
Brc1ccc(CSc2nnc(-c3ccco3)o2)cc1	/	-0.6	/	/	/	/
O=C(NCc1ccccc1)N1CCC(c2nc3ccccc3[nH]2)CC1	-13.7	-1.3	9.7	1.1	0.9	-22.6
CCOC(=O)c1sc(-c2ccc(OC)cc2)cc1N	65.4*	2.4	68.4*	0.3	0.3	5.8
COC(=O)CSc1nnc(-c2ccc3c(c2)OCO3)n1C	2.9	-2.8	6.2	1	0.9	-0.9
Cc1ccc(Cl)cc1Nc1nc(-c2sc(NC(=O)c3ccccc3)nc2C)cs1	52.1*	-1.4	76.6*	0.5	0.2	/
CC1(C)N(O)CC(c2cccs2)=[N+]1[O-]	-4.5	-1.4	-6.7	1	1.1	-5.6
COc1ccc(/C=N/NC(=O)c2cccnc2)cc1CSc1nc2ccccc2s1	/	-3.6	/	/	/	/
Cc1ccc(CNC(=O)CN(Cc2ccccc2)S(C)(=O)=O)cc1	/	-1.7	/	/	/	-5.9
C=C(C)COc1ccc(-c2n[nH]c(C)c2-c2ccc(OC)cc2)c(O)c1	45.3	-6.5	47.0	0.5	0.5	-26.6
COc1cccc(CSc2nnc(-c3ccc(F)cc3)o2)c1	16.9	-0.3	-21.3	0.8	1.2	12.9
O=C1CCC(/C=C/c2ccccc2)=NN1Cc1ccccc1Cl	33.9	-0.8	48.7	0.7	0.5	1.9
CCOc1ccc(C2CC(c3ccccc3)Nc3nc(N)nn32)cc1 (configuration not stated)	24.5	-1.8	51.3*	0.8	0.5	-5.6
CON1C(=O)C(=O)N(OC)C2CCCCCC21 (configuration not stated)	/	1.4	/	/	/	/
Cc1nc2c(c(=O)n1Cc1ccccc1Cl)c1nc3ccccc3nc1n2Cc1ccco1	4.4	/	52.2*	1	0.5	-11.7

Bioassay records: PubChem, several laboratories
